A selection: hits, their analogues and other compounds. The true share with any hit is near 1.3%.
EBNA-1 inhibitor = blocks EBNA-1 binding to DNA | AID 1950 | inhibition, % at 14.8 µM | 300,000 tested, 0.34% active | EBNA-1 DNA binding, fluorescence polarization; in the data active means inhibition above about 28%
LYPLA2 counter = LYPLA2 (human) inhibition in PME1 counter-screen; O95372; recombinant LYPLA2, FP-Rh probe fluorescence polarization; inhibition, % at 5.9 µM; 320,000 tested, 0.38% active;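 active means inhibition above the screen-wide mean plus 3 SD, limit set per campaign, cut at about 26% in these data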
Target sequence (O95372 whole entry, looked up): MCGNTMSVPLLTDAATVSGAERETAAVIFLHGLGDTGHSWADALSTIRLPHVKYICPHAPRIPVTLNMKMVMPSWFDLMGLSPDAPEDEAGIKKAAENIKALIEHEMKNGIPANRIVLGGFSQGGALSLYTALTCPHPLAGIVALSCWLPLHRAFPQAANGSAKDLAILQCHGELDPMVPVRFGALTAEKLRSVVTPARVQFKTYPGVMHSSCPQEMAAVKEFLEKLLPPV
PREPL inh = human PREPL enzyme inhibition; Q4J6C6; recombinant PREPL, fluorescence polarization activity-based probe; inhibition, % at 5.96 µM; 320,000 tested, 0.68% active; AID 2751
ZTA DNA inh = ZTA (EBV) inhibition in EBNA-1 counter-screen | AID 2234 | 320,000 tested, 0.15% active | inhibition, % at 11 µM | ZTA-DNA binding, fluorescence polarization; in the data active means inhibition above about 33%
Target sequence (P03206 whole entry, looked up): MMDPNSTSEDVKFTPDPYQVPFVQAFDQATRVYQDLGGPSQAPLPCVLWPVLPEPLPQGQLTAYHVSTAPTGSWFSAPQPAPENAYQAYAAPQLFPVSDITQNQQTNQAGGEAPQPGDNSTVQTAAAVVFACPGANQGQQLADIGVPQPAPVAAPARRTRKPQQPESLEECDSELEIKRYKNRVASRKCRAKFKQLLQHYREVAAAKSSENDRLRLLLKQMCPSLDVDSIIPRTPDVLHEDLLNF
LYPLA1 inh = LYPLA1 (human) inhibition in PME1 counter-screen; O75608; recombinant LYPLA1, FP-Rh probe fluorescence polarization; inhibition, % at 5.9 µM; 320,000 tested, 0.16% active;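 active means inhibition above the mean of all tested compounds plus 3 SD, set per campaign, cut at about 14% in these data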;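 further: inhibitors block serine hydrolase probe labeling of LYPLA1 so polarization falls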
Target sequence (O75608 whole entry, looked up): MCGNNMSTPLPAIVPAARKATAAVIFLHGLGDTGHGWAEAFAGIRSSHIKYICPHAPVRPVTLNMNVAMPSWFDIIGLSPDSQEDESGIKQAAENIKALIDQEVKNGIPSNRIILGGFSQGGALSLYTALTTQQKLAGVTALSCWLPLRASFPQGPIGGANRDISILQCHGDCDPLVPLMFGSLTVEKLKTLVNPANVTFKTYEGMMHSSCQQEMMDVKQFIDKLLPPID
PREPL inh cf = human PREPL inhibition, confirmation | shares compounds with PREPL inh | inhibition, % at 5.96 µM | recombinant PREPL, fluorescence polarization activity probe | 2,000 tested, 67% active | AID 2803
Of the large screens only hits and unclear results are named; the others gave an inactive call (follow-up assays come after a bar, where shown). Unless noted, no stated cut-off is given here; in the data, active means inhibition above about 43%; inactive means the rest.

CCC[C@@H](CN1CCC[C@H]1CN1C(N)=NC[C@H]1CC(C)C)N1C[C@@H](Cc2ccccc2)N(CCCC2CCCC2)C1=N	PREPL inh 49.4 (no result: EBNA-1 inhibitor, LYPLA2 counter, ZTA DNA inh, LYPLA1 inh) | PREPL inh cf inactive
CCOC(=O)[C@H]1[C@H]2COc3ccc(Br)cc3[C@@H]2N2C(=O)CN(Cc3ccc(OC)cc3)C(=O)[C@@]12C	none (no result: EBNA-1 inhibitor)
c1ccc2sc(N3CCOCC3)nc2c1	none
CC(C)CC1(C)NC(=O)N(CC(=O)Nc2cccc(S(=O)(=O)N(C)c3ccccc3)c2)C1=O (stereo not drawn)	none
CCCNC(C)(C)COC(=O)c1ccccc1	none
CC(C)(C)[C@H]1C=C(C(=O)N2CCN(Cc3ccc4c(c3)OCO4)CC2)O[C@@H](OCCCCO)C1	PREPL inh 44.0 | PREPL inh cf inactive
CNC(=O)c1ccc(-c2sc3nc(N4CCOCC4)c4c(c3c2N)CCCC4)o1	PREPL inh 48 | PREPL inh cf inactive
C[C@@H]1CN([C@@H](C)CO)C(=O)c2cccc(NC(=O)Nc3ccc(F)cc3)c2O[C@@H]1CN(C)Cc1ccc(Oc2ccccc2)cc1	none (no result: EBNA-1 inhibitor, LYPLA2 counter, ZTA DNA inh, LYPLA1 inh)
CCOC(=O)N1CCN(C(=O)c2ccc(N(C)S(=O)(=O)c3ccc(C)cc3)cc2)CC1	none
CCOC(=O)N1CCN(c2ncnc3c2[nH]c2ccc(F)cc23)CC1	none
CCOc1ccc(Nc2nc(NCC3CCCO3)c3ccccc3n2)cc1 (stereo not drawn)	PREPL inh 59 | PREPL inh cf 56
Cc1cc(-c2ccc(C(C)C)c(S(=O)(=O)NCCN3CCC(C)CC3)c2)on1	none
Cc1cccc(C2CC(c3ccc(F)cc3)Nc3nc(N)nn32)c1 (stereo not drawn)	PREPL inh 50.9 | PREPL inh cf 55.0
CC(=O)c1ccc(NC(=S)N2CCN(c3cccc(Cl)c3)CC2)cc1	none
COc1ccc(/C=C/c2nc3ccccc3n2Cc2ccccc2OC)cc1	PREPL inh 49 | PREPL inh cf 47
C[C@H](CO)N1C[C@H](C)[C@@H](CN(C)S(=O)(=O)c2cccs2)Oc2c(NC(=O)Cc3ccccc3)cccc2C1=O	PREPL inh 43 (no result: EBNA-1 inhibitor, LYPLA2 counter, ZTA DNA inh, LYPLA1 inh) | PREPL inh cf inactive
COc1c(C(=O)NNC(=O)c2ccccc2)csc1Br	none
c1ccc(N2CCN(c3nc(NCc4ccco4)c4ccccc4n3)CC2)cc1	PREPL inh 55.9 | PREPL inh cf 56.1
O=C(COc1cccc(Br)c1)Nc1ccc(N2CCOCC2)cc1N1CCOCC1	PREPL inh 46 (no result: EBNA-1 inhibitor) | PREPL inh cf inactive
COc1ccc(-c2cc(-c3ccc(OC)c(OC)c3)n[nH]2)c(O)c1	PREPL inh 46 | PREPL inh cf inactive
CC(=O)n1cc([C@@H]2C=C(C(=O)N3CCN(C)CC3)O[C@H](OCc3ccc(CO)cc3)C2)c2ccccc21	PREPL inh 45.8 | PREPL inh cf 52.0
N#Cc1cc(-c2ccccc2)nc(N2CCNCC2)n1	none
CN(CC(=O)Nc1ccccc1Cl)C(=O)c1cccc(S(=O)(=O)N2CCN(Cc3ccccc3)CC2)c1	PREPL inh 67 | PREPL inh cf 70
O=C(OCC(=O)N1CCN(c2ccc(F)cc2)CC1)c1cnc2ccccc2n1	PREPL inh 49 (no result: EBNA-1 inhibitor, LYPLA2 counter, ZTA DNA inh, LYPLA1 inh) | PREPL inh cf inactive
CCOc1ccc(NC(=O)CSc2nc3ccccc3nc2N2CCOCC2)cc1	none
COc1ccc(C=NNc2ccc(S(=O)(=O)Nc3ccccc3C(=O)O)cc2[N+](=O)[O-])c(OC)c1	PREPL inh 51 (no result: EBNA-1 inhibitor, LYPLA2 counter, ZTA DNA inh, LYPLA1 inh) | PREPL inh cf 49
CC(C)[C@H](CN1CCC[C@H]1CN1C(N)=NC[C@@H]1Cc1ccccc1)N1C[C@@H](Cc2ccccc2)N(CCc2ccc(Cl)c(Cl)c2)C1=N	PREPL inh 53.2 (no result: EBNA-1 inhibitor, LYPLA2 counter, ZTA DNA inh, LYPLA1 inh) | PREPL inh cf 53.4
C=CCN(C(=O)c1oc2c(Cl)cc(C)cc2c1C)C1CCS(=O)(=O)C1 (stereo not drawn)	none
CC(c1ccccc1)N1CC(C(=O)Nc2ccc(F)cc2)CC1=O (stereo not drawn)	none (no result: EBNA-1 inhibitor)
CCCCN1C(=N)N([C@@H](CCC)CN2CCC[C@H]2CN2C(N)=NC[C@@H]2Cc2ccccc2)C[C@H]1Cc1ccccc1	PREPL inh 45.3 (no result: EBNA-1 inhibitor, LYPLA2 counter, ZTA DNA inh, LYPLA1 inh) | PREPL inh cf 45.2
Fc1ccc2[nH]c3c(N4CCN(c5ccccc5)CC4)ncnc3c2c1	PREPL inh 62 | PREPL inh cf 48
O=[N+]([O-])c1ccc(S(=O)(=O)N2CCN(Cc3ccco3)CC2)cc1	none
CN(CC(=O)Nc1ccc(Cl)c(C(F)(F)F)c1)C(=O)Cc1n[nH]c(=O)c2ccccc12	PREPL inh 57 | PREPL inh cf inactive
O=C(O)C1=C[C@H](c2ccc3c(c2)OCO3)C[C@H](OCc2ccc(CO)cc2)O1	none
Cc1ccccc1OCCC(=O)Nc1ccc(N2CCOCC2)cc1N1CCOCC1	PREPL inh 43 | PREPL inh cf inactive
O=C(CSC1=NS(=O)(=O)c2cc(F)ccc2N1)NCCc1ccccc1	none
Cc1c(CCC(=O)NCCCn2ccnc2)c(=O)oc2c(C)c3oc4c(c3cc12)CCCC4	PREPL inh 48.9 | PREPL inh cf inactive
COc1ccc(-n2ncc3c2CC(C)(C)CC3NC(=O)c2c(C)cc(=O)oc2C)cc1 (stereo not drawn)	none
Cn1c(N)c(C(=O)c2ccc(F)cc2F)c(=O)n(C)c1=O	none
CNC(=S)N1N=C(c2ccc(OC)cc2)CC1c1ccc(N(C)C)cc1 (stereo not drawn)	PREPL inh 55.6 | PREPL inh cf 59.8
CCN(CC)S(=O)(=O)c1ccc2[nH]cc(C(=O)NC3CC3)c(=O)c2c1	none
CC(=O)OCC1OC(OCc2cn(C[C@H]3CC[C@H](Cn4cc(COC5OC(COC(C)=O)C(OC(C)=O)C(OC(C)=O)C5OC(C)=O)nn4)O3)nn2)C(OC(C)=O)C(OC(C)=O)C1OC(C)=O (stereo partly drawn)	none
Cc1ccc(-n2cccc2C(=S)N=P(N(C)C)(N(C)C)N(C)C)cc1	PREPL inh 44 | PREPL inh cf inactive
Cc1ccc(C(=O)NC(=S)Nc2ccccc2N2CCOCC2)cc1C	none
FC(F)(F)c1cc(-c2ccco2)nc(NCc2ccccc2)n1	none
Nc1ccc(N2CCN(c3ccc(F)cc3)CC2)cc1	none
COc1ccc(Cn2c(SCc3ccccc3C)nc3cc(OC)c(OC)cc3c2=N)cc1	PREPL inh 61.8 | PREPL inh cf 58.7
Oc1nc(Nc2cccc(Cl)c2)sc1/C=C1\C=Nc2ccccc21	PREPL inh 56 | PREPL inh cf 64
CCOC(=O)C1CCCN(C(=O)c2ccc(Cn3c(=S)[nH]c4cc(C(=O)OC)ccc4c3=O)cc2)C1 (stereo not drawn)	none
Cc1nnc(N/N=C/c2cccc(OCc3ccc(Cl)c(Cl)c3)c2)n1N	PREPL inh 73 | PREPL inh cf 65
CC(C)N1CCN(c2ccc(OC[C@H]3CO[C@](Cn4cncn4)(c4ccc(Cl)cc4Cl)O3)cc2)CC1	PREPL inh 57 | PREPL inh cf 46
Cc1ccccc1-c1nc(CN2CCC(C(=O)N3CCN(c4ccccn4)CC3)CC2)c(C)o1	PREPL inh 49 | PREPL inh cf inactive
